The results in this text go back to PubChem BioAssay (EPA / NIEHS).

The structures appear in SMILES notation. Inconclusive results are not listed. Active and inactive are the calls of the source. Rule for the calls, unless noted: active = hit-call score of the fitted dose curve at least 0.9, where 1 is the maximum; inactive = score below 0.9.

Read-out in assay [1]: Pyruvate Dehydrogenase Kinase 4 (PDK4), PDK4 (gene 5166)
The experiment in a line: LTEA_HepaRG_PDK4: Life Technologies and Expression Analysis (LTEA) Assay for Pyruvate Dehydrogenase Kinase 4 (PDK4) using HepaRG (AID 2283525). As to conditions: mRNA level, 48 h; actives raise or lower the signal. In outline: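 HepaRG cells plated 48 h, then switched to serum-free induction medium and exposed in duplicate for 48 h to 8 half-log concentrations from 100 uM in 0.5% DMSO. PDK4 mRNA measured by qRT-PCR, normalized to ACTB, GAPDH and POLR2A; bidirectional fit versus DMSO.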

Read-out in assay [2]: NAD(P)H dehydrogenase [quinone] 1 (NQO1), NQO1 (gene 1728)
The experiment in a line: LTEA_HepaRG_NQO1: Life Technologies and Expression Analysis (LTEA) Assay for NAD(P)H dehydrogenase [quinone] 1 (NQO1) using HepaRG (AID 2283526). The settings on record: mRNA level, 48 h; actives raise or lower the signal. In outline:
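Differentiated HepaRG cells, plated 48 h and then switched to serum-free induction medium, were exposed in duplicate for 48 h to 8-point half-log concentrations up to 100 uM in 0.5% DMSO. mRNA measured by qRT-PCR, normalized to ACTB, GAPDH, POLR2A; bidirectional fit versus DMSO.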

Read-out in assay [3]: succinate dehydrogenase complex iron sulfur subunit B (SDHB), SDHB (gene 6390)
The experiment in a line: LTEA_HepaRG_SDHB: Life Technologies and Expression Analysis (LTEA) Assay for succinate dehydrogenase complex iron sulfur subunit B (SDHB) using HepaRG (AID 2283528). As to conditions: mRNA level, 48 h; actives raise or lower the signal. In outline: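 A human HepaRG culture in serum-free induction medium received test chemicals for 48 h over an eight-point range capped at 100 uM. SDHB expression change was quantified by qRT-PCR.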

Read-out in assay [4]: Signal transducer and activator of transcription 3 (Homo sapiens) (UniProt P40763)
In words: LTEA_HepaRG_STAT3: Life Technologies and Expression Analysis (LTEA) Assay for Signal transducer and activator of transcription (STAT3) using HepaRG (AID 2283529). The settings on record: mRNA level, 48 h; actives raise or lower the signal. A digest of the protocol: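 Differentiated HepaRG cells, serum-free induction medium, dosed 48 h in duplicate, 8 half-log concentrations from 100 uM in 0.5% DMSO. STAT3 mRNA by qRT-PCR, normalised to ACTB, GAPDH, POLR2A; bidirectional fit versus DMSO.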

Read-out in assay [5]: sulfotransferase 2A1 (SULT2A1), SULT2A1 (gene 6822)
The experiment in a line: LTEA_HepaRG_SULT2A1: Life Technologies and Expression Analysis (LTEA) Assay for sulfotransferase 2A1 (SULT2A1) using HepaRG (AID 2283531). The settings on record: mRNA level, 48 h; actives raise or lower the signal. In outline:
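Cells were plated and cultured 48 h, switched to serum-free induction medium, then dosed in duplicate for 48 h (8 concentrations, max 100 uM). RNA was isolated and SULT2A1 expression measured by qRT-PCR; gain or loss of signal fitted relative to DMSO.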

Read-out in assay [6]: Transforming Growth Factor (TGFA), TGFA (gene 7039)
In words: LTEA_HepaRG_TGFA: Life Technologies and Expression Analysis (LTEA) Assay for Transforming Growth Factor (TGFA) using HepaRG (AID 2283532). As to conditions: mRNA level, 48 h; actives raise or lower the signal. A digest of the protocol: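 Differentiated HepaRG cells exposed 48 hours in serum-free induction medium, 0.5% DMSO vehicle, 8-point half-log series from 100 uM, in duplicate. TGFA mRNA by TaqMan qRT-PCR, normalised to ACTB, GAPDH, POLR2A; bidirectional fit versus DMSO.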

Read-out in assay [7]: Transforming Growth Factor (TGFB1), TGFB1 (gene 7040)
The experiment in a line: LTEA_HepaRG_TGFB1: Life Technologies and Expression Analysis (LTEA) Assay for Transforming Growth Factor (TGFB1) Transporter using HepaRG (AID 2283533). The settings on record: mRNA level, 48 h; actives raise or lower the signal. A digest of the protocol:
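Expression change of TGFB1 in human HepaRG cells is measured after a 48 h chemical exposure, up to 100 uM in 0.5% DMSO vehicle. Curves are fitted in both directions relative to the DMSO baseline.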

Read-out in assay [8]: Tumor necrosis factor receptor 1 (TNFRSF1A), TNFRSF1A (gene 7132)
The experiment in a line: LTEA_HepaRG_TNFRSF1A: Life Technologies and Expression Analysis (LTEA) Assay for Tumor necrosis factor receptor 1 (TNFRSF1A) using HepaRG (AID 2283535). The settings on record: mRNA level, 48 h; actives raise or lower the signal. In outline: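 Expression of TNFRSF1A in human HepaRG liver cells was measured by qRT-PCR 48 h after chemical dosing (maximum 100 uM). Bidirectional curve fitting used 0.5% DMSO as baseline.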

Read-out in assay [9]: Thyroid Hormone Responsive (THRSP), THRSP (gene 7069)
The experiment in a line: LTEA_HepaRG_THRSP: Life Technologies and Expression Analysis (LTEA) Assay for Thyroid Hormone Responsive (THRSP) using HepaRG (AID 2283536). The settings on record: mRNA level, 48 h; actives raise or lower the signal. In outline: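 Differentiated HepaRG cells treated 48 h in serum-free induction medium with 8 half-log concentrations up to 100 uM (0.5% DMSO), duplicates. THRSP mRNA by TaqMan qRT-PCR normalised to ACTB, GAPDH, POLR2A; bidirectional fit versus DMSO.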

Read-out in assay [10]: UDP glucuronosyltransferase (UGT1A1), UGT1A1 (gene 54658)
In words: LTEA_HepaRG_UGT1A1: Life Technologies and Expression Analysis (LTEA) Assay for UDP glucuronosyltransferase (UGT1A1) using HepaRG (AID 2283538). The settings on record: mRNA level, 48 h; actives raise or lower the signal. A digest of the protocol:
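Differentiated human HepaRG cells in serum-free induction medium were exposed in duplicate for 48 h to eight half-log concentrations up to 100 uM in 0.5% DMSO. UGT1A1 mRNA was quantified by TaqMan qRT-PCR, normalized to ACTB, GAPDH and POLR2A, and fitted bidirectionally against DMSO.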

Read-out in assay [11]: UDP glucuronosyltransferase (UGT1A6), UGT1A6 (gene 54578)
The experiment in a line: LTEA_HepaRG_UGT1A6: Life Technologies and Expression Analysis (LTEA) Assay for UDP glucuronosyltransferase (UGT1A6) using HepaRG (AID 2283539). As to conditions: mRNA level, 48 h; actives raise or lower the signal. In outline:
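Endpoint is UGT1A6 transcript induction or loss in a human liver cell line, quantified by TaqMan qRT-PCR 48 h after dosing. Concentrations ran from 100 uM downward in half-log steps in 0.5% DMSO; activity was fitted in both directions versus vehicle.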

Read-out in assay [12]: X-box binding protein 1 (XBP1), XBP1 (gene 7494)
The experiment in a line: LTEA_HepaRG_XBP1: Life Technologies and Expression Analysis (LTEA) Assay for X-box binding protein 1 (XBP1) using HepaRG (AID 2283540). The settings on record: mRNA level, 48 h; actives raise or lower the signal. In outline: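 Human HepaRG monolayers receive test chemical for 48 h across an eight-point half-log series starting at 100 uM. XBP1 mRNA gain or loss is scored against DMSO by qRT-PCR.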

The nature of assay [13]: LTEA_HepaRG_LDH_cytotoxicity: Cytotoxicity Assessment in the Life Technologies and Expression Analysis (LTEA) Assay (AID 2283563; active = hit-call score of the fitted dose curve at least 0.9, where 1 is the maximum). A digest of the protocol:
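Human HepaRG hepatic cells are treated with test chemicals for 48 h at up to 100 uM in 0.5% DMSO. Cytotoxicity is scored from medium LDH against the vehicle control.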

A short description of assay [14]: ATG_XTT_Cytotoxicity: Cytotoxicity Assessment in the Attagene TRANS-FACTORIAL HepG2 Assay (AID 2283584; active = hit-call score of the fitted dose curve at least 0.9, where 1 is the maximum). In outline: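 Transfect HepG2 with GAL4-UAS reporter units, dose compound, incubate 24 h, then measure viable cell number by XTT. Fit concentration response against DMSO baseline.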
Read-out in assay [15]: Cellular tumor antigen p53 (Homo sapiens) (UniProt P04637)
In words: LTEA_HepaRG_TP53: Life Technologies and Expression Analysis (LTEA) Assay for Tumor Protein P53 (TP53) using HepaRG (AID 2283537). The settings on record: mRNA level, 48 h; actives raise or lower the signal. In outline: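 Gain or loss of TP53 mRNA signal is scored relative to 0.5% DMSO after 48 h chemical treatment of HepaRG liver cells, tested in duplicate at eight half-log concentrations up to 100 uM.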

The nature of assay [16]: TOX21_p53_BLA_p2_viability: Viability Assessment in the Tox21 HCT-116 p53 Agonism Beta-lactamase Assay, Phase 2 (AID 2283591; active = hit-call score of the fitted dose curve at least 0.9, where 1 is the maximum;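 note: compound exposure lasted 16 h at 37 °C; actives lower the ATP signal meaning cytotoxicity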). In outline:
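HCT116 p53-bla cells, 4000/well, dosed after 5 h plating (217-fold dilution of DMSO stocks) and incubated 16 h at 37C. Viability taken as cellular ATP by CellTiter-Glo luminescence after 30 min RT; signal loss marks cytotoxicity.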

The target in assay [17] is Cellular tumor antigen p53 (Homo sapiens) (UniProt P04637). The experiment in a line: TOX21_p53_BLA_p2_ratio: Tox21 HCT-116 p53 Agonism Beta-lactamase Assay, Ratio, Phase 2 (AID 2283592; active = hit-call score of the fitted dose curve at least 0.9, where 1 is the maximum). A digest of the protocol: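 An inducible beta-lactamase reporter in HCT116 cells signals p53 pathway activation. After 16 h chemical exposure at 37C, cells load CCF4-AM substrate for 2 h at room temperature; activity is the cleaved/uncleaved emission ratio relative to DMSO.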

Read-out in assay [18]: solute carrier (SLCO1B1), SLCO1B1 (gene 10599)
The experiment in a line: LTEA_HepaRG_SLCO1B1: Life Technologies and Expression Analysis (LTEA) Assay for solute carrier (SLCO1B1) using HepaRG (AID 2283530). The settings on record: mRNA level, 48 h; actives raise or lower the signal. A digest of the protocol:
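Gain or loss of SLCO1B1 mRNA is fitted against the 0.5% DMSO vehicle in human HepaRG liver cells treated 48 h at up to 100 uM in half-log steps. Expression comes from qRT-PCR normalized to endogenous controls.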

Assay [19] is described as follows: TOX21_p53_BLA_p3_viability: Viability Assessment in the Tox21 HCT-116 p53 Agonism Beta-lactamase Assay, Phase 3 (AID 2283593; active = hit-call score of the fitted dose curve at least 0.9, where 1 is the maximum;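 note: cells exposed to compound for 16 h before reading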). A digest of the protocol: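 HCT116 cells, 4000/well, dosed 5 h after plating by pin transfer (217-fold dilution from DMSO stock) and incubated 16 h at 37C, 5% CO2. Viability read as ATP luminescence with CellTiter-Glo after 30 min at room temperature.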

Chain of Cellular tumor antigen p53 (Homo sapiens) (P04637 whole entry, looked up): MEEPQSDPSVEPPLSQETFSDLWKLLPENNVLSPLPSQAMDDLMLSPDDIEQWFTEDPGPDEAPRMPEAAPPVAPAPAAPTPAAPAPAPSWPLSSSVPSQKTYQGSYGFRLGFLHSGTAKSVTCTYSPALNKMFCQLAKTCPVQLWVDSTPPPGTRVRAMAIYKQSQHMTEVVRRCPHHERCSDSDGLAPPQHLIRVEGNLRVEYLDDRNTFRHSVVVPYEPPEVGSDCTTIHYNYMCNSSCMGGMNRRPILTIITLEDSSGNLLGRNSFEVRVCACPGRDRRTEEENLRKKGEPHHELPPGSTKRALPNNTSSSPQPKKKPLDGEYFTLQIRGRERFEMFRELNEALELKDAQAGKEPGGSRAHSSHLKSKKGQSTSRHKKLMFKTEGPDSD
Chain of Signal transducer and activator of transcription 3 (Homo sapiens) (P40763 whole entry, looked up): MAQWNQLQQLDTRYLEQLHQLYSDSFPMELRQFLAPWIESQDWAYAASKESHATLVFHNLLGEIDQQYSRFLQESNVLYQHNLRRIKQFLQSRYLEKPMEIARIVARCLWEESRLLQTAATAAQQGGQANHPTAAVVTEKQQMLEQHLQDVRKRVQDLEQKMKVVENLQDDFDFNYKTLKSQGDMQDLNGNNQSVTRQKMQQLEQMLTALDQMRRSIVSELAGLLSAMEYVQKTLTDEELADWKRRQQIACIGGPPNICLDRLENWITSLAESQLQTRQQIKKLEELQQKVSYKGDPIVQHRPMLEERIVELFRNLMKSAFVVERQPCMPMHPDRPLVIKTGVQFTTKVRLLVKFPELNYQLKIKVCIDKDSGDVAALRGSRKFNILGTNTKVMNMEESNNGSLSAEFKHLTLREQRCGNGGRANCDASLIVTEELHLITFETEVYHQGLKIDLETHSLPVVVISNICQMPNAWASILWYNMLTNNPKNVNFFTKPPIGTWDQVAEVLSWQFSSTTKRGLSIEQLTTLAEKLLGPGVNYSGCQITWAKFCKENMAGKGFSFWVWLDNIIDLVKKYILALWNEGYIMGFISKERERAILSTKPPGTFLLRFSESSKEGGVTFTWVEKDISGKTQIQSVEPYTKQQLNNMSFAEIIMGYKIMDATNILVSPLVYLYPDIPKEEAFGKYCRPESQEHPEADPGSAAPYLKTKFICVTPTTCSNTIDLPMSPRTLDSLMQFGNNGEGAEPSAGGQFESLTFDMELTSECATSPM

Take `CCNc1nc(Cl)nc(NC(C)(C)C)n1`: the call in [1], in [2], in assay [3], in assay [4], in assay [5] and in [6] was inactive. In addition, the result in assay [7], in [8], in assay [9], in [11], in assay [12] and in [13] was inactive. Further, the call in [14] was inactive. In addition, in assay [10], the AC50 was 6.03 µM (active).

Consider `c1nc[nH]n1`, for which the compound was called inactive in assay [1], in assay [3], in assay [4], in assay [5], in assay [8] and in [9]. Besides, the compound was called inactive in [15], in [10], in assay [11], in [12], in assay [13] and in assay [14]. Besides, the call in assay [16] and in assay [17] was inactive. Further, the results for the AC50 in assay [2], in assay [6] and in assay [7] were 0.106 µM (active), 0.0948 µM (active) and 12.4 µM (active), respectively.

With `Cc1ccc(O)cc1C`, the result in assay [1], in assay [2], in assay [3], in [4], in [5] and in assay [6] was inactive. In addition, the compound was called inactive in assay [7], in assay [8], in assay [9], in [15], in assay [10] and in assay [11]. Further, in assay [12], the result was inactive.

Consider `Cc1ccc(N)cc1N`, for which the AC50 in assay [1] is 36.3 µM (active); in assay [9], 4.89 µM (active); in assay [10], 15 µM (active). Also, the outcome in assay [2], in assay [3], in [4], in assay [18], in assay [5] and in [6] was inactive. The compound was classed as inactive in assay [7], in [8], in [15], in [11], in assay [12] and in assay [13]. The result in assay [17] and in assay [19] was inactive.
